Where “and” joins values, the source holds several entries; their conditions need not be identical. Equal values may be shown once. Some compounds were tested as several samples or in several runs, with calls that do not always agree. Calls of active or inactive are those of the source. Where a call stands in place of a potency, no number is given. Unless noted, the call rests on the fitted dose curve; in most records, active means well fitted curve in the direction sought with a large enough effect in the repeat runs; inconclusive means weak or mixed curves; inactive means no such curve, though single readings can be large; an effect the other way counts as inactive or inconclusive.
How the values were obtained:
[1] = qHTS assay to identify small molecule antagonists of the thyroid receptor (TR) signaling pathway - cell viability counter screen (AID 743064); further: nearly all actives have a fitted effect of over 50% in size; further: potency means the concentration at half of the fitted maximal effect
Summary of the method: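 Fluorescence from CellTiter-Fluor, added after 23.5 h exposure at 37 °C, reported viability of GH3.TRE-Luc cells co-treated with compound and 1 nM T3. Measured in the same wells as the luciferase TR readout.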

[2] = qHTS assay to identify small molecule antagonists of the thyroid receptor (TR) signaling pathway (AID 743065); further: nearly all actives have a fitted effect of over 55% in size; further: potency means the concentration at half of the fitted maximal effect
Summary of the method: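 Antagonism measured as loss of luciferase signal in GH3 cells stably carrying a TRE-luciferase reporter, co-treated with compound and T3 (1 nM final) for 23.5 h at 37 C. Viability was read in the same well by CellTiter-Fluor.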

[3] = system: thyroid hormone receptor (rat, GH3 cells); assay: qHTS assay to identify small molecule agonists of the thyroid receptor (TR) signaling pathway (AID 743066; calls by dose curve)
[4] = qHTS assay to identify small molecule antagonists of the estrogen receptor alpha (ER-alpha) signaling pathway - cell viability counter screen (AID 743074; calls by dose curve; further: nearly all actives have a fitted effect of over 45% in size; further: potency means the concentration at half of the fitted maximal effect)
[5] = target: Estrogen receptor (Homo sapiens) (UniProt P03372); assay: qHTS assay to identify small molecule agonists of the estrogen receptor alpha (ER-alpha) signaling pathway (AID 743075; calls by dose curve; further: potency means the concentration at half of the fitted maximal effect)
Chain of Estrogen receptor (Homo sapiens) (P03372 whole entry, looked up): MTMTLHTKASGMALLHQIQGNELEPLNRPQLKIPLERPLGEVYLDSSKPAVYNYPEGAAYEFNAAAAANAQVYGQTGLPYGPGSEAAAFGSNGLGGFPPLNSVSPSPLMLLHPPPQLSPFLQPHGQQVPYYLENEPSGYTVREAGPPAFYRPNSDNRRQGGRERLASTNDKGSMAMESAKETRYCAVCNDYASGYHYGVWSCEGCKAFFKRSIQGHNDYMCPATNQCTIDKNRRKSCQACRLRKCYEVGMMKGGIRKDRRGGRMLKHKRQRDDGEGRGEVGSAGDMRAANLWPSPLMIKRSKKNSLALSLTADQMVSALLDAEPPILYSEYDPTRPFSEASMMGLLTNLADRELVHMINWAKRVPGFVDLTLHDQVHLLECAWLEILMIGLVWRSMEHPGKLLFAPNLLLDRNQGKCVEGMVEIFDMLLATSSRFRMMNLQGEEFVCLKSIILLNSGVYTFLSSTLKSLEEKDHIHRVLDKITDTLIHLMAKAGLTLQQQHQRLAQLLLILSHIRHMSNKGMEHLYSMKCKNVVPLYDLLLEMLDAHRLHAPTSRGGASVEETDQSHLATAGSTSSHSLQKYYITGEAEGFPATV

[6] = target: Estrogen receptor (Homo sapiens) (UniProt P03372); assay: qHTS assay to identify small molecule agonists of the estrogen receptor alpha (ER-alpha) signaling pathway using the BG1 cell line (AID 743079); further: nearly all actives have a fitted effect of over 20% in size; further: potency means the concentration at half of the fitted maximal effect
[7] = qHTS assay to identify small molecule antagonists of the estrogen receptor alpha (ER-alpha) signaling pathway using the BG1 cell line - cell viability counter screen (AID 743081);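 further: compound given together with 17beta-estradiol as the ER stimulus; series mostly up to about 70 µM; nearly all actives have a fitted effect of over 45% in size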
Aromatase (Homo sapiens) = Aromatase (Homo sapiens) (UniProt P11511); assay: qHTS assay to identify aromatase inhibitors (AID 743083); further: series mostly up to about 70 µM; nearly all actives have a fitted effect of over 55% in size
Chain of Aromatase (Homo sapiens) (P11511 whole entry, looked up): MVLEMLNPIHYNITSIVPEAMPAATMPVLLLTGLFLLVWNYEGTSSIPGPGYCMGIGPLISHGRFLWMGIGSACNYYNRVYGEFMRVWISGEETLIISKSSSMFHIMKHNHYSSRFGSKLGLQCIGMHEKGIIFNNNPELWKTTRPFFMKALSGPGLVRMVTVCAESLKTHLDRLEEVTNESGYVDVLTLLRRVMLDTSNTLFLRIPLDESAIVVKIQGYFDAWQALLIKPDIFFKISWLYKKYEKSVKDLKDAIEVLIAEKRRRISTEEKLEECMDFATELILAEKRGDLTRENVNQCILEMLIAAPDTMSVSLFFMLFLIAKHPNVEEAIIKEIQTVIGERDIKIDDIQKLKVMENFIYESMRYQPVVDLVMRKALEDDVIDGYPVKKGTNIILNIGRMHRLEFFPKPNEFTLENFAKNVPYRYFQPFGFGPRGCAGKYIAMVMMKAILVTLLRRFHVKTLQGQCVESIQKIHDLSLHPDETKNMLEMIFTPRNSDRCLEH

[8] = qHTS assay to identify aromatase inhibitors - cell viability counter screen (AID 743084);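 further: cells stimulated with testosterone during compound exposure; nearly all actives have a fitted effect of over 55% in size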
[9] = target: Aryl hydrocarbon receptor (Homo sapiens) (UniProt P35869); assay: qHTS assay to identify small molecule that activate the aryl hydrocarbon receptor (AhR) signaling pathway (AID 743085);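 further: HG2L7.5c1 human HepG2 liver cells with stably integrated DRE-driven firefly reporter; series mostly up to about 70 µM; nearly all actives have a fitted effect of over 15% in size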
Chain of Aryl hydrocarbon receptor (Homo sapiens) (P35869 whole entry, looked up): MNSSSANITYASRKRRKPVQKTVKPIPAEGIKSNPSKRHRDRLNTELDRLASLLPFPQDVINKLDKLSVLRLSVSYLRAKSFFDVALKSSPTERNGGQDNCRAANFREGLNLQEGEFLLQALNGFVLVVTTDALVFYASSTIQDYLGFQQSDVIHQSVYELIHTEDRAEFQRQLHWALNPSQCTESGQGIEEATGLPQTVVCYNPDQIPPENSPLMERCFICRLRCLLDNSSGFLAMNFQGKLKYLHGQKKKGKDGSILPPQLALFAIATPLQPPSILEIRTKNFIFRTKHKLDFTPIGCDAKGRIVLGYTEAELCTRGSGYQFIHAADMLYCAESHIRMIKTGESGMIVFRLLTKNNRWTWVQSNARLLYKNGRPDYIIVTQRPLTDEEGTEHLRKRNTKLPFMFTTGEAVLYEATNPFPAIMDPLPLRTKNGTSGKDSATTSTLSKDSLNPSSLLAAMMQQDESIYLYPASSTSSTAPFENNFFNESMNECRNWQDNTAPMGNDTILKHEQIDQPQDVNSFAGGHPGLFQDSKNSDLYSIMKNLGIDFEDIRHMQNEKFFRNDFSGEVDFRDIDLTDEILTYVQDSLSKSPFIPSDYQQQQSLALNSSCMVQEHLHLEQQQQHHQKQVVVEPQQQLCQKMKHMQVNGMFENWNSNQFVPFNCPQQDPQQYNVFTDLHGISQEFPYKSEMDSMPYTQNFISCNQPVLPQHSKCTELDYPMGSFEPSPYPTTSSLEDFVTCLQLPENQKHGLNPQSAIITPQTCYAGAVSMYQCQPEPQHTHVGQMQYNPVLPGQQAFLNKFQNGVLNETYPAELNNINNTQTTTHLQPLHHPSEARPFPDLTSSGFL
Summary of the method: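 Cell line HG2L7.5c1 (human hepatoma, 20× DRE-luc). Plated, 5 h 37C, compound/DMSO added, 24 h 37C. CellTiter-Fluor 30 min 37C → fluorescence; then ONE-Glo 30 min RT → luminescence.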

[10] = qHTS assay to identify small molecule that activate the aryl hydrocarbon receptor (AhR) signaling pathway - cell viability counter screen (AID 743086); further: nearly all actives have a fitted effect of over 45% in size; further: potency means the concentration at half of the fitted maximal effect
Summary of the method: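 Cytotoxicity counter screen: CellTiter-Fluor signal (30 min, 37 C) in 4000 HepG2 cells/well carrying the DRE-luciferase reporter, following 24 h compound exposure at 37 C.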

[11] = target: Peroxisome proliferator-activated receptor gamma (Homo sapiens) (UniProt P37231); assay: qHTS assay to identify small molecule agonists of the peroxisome proliferator-activated receptor gamma (PPARg) signaling pathway (AID 743094; active means well fitted activation curve with a large enough effect in the signal ratio in the repeat runs, not every such curve was filed as active; inconclusive means weak or mixed curves, or effect the other way; inactive means no such curve, though single readings can be large or run the other way; the % refers to the signal ratio)
Chain of Peroxisome proliferator-activated receptor gamma (Homo sapiens) (P37231 whole entry, looked up): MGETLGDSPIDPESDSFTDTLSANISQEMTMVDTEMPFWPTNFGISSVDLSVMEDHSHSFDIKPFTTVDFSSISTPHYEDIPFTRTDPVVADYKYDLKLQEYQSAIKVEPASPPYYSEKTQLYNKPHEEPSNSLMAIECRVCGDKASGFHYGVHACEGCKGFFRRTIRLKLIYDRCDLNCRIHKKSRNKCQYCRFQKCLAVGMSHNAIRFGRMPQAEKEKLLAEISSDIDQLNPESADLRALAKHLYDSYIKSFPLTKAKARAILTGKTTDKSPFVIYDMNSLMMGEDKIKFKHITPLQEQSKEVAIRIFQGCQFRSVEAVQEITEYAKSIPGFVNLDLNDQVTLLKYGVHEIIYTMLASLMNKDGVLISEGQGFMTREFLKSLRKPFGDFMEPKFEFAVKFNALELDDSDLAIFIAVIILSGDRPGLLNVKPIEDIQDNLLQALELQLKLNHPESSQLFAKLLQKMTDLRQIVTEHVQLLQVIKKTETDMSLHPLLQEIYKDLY
Summary of the method: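 Cells from the PPARg UAS-bla HEK293H line are plated and incubated 5 h at 37C. Compounds in DMSO are pinned in and left 17 h at 37C. LiveBLAzer B/G substrate is then added for 1 h at room temperature before fluorescence is measured.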

[12] = target: Estrogen receptor (Homo sapiens) (UniProt P03372); assay: qHTS assay to identify small molecule antagonists of the estrogen receptor alpha (ER-alpha) signaling pathway (AID 743069; active means well fitted curve in the direction sought with a large enough effect in the signal ratio in the repeat runs, not every such curve was filed as active; inconclusive means weak or mixed curves, or effect the other way; inactive means no such curve, though single readings can be large or run the other way; the % refers to the signal ratio)
Summary of the method: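 Fluorescence intensity from a beta-lactamase FRET substrate served as the read-out. Cells: HEK293 with stably integrated ER-alpha-UAS-bla reporter. Agonist 17beta-estradiol was co-added with compounds; incubation 18 hr at 37C, substrate 2 hr at room temperature.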

[13] = qHTS assay to identify small molecule antagonists of the estrogen receptor alpha (ER-alpha) signaling pathway using the BG1 cell line (AID 743080; calls by dose curve;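 further: BG1 cells stimulated with 17beta-estradiol alongside compound; series mostly up to about 70 µM; nearly all actives have a fitted effect of over 25% in size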)
Summary of the method: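 After 5 days in phenol-red-free 10% charcoal-stripped FBS medium, BG1-Luc-4E2 cells were seeded, left 24 h at 37 C, co-treated with compounds and 17beta-estradiol for 21.5 h, then assayed for viability and luciferase.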

[14] = qHTS assay to identify small molecule antagonists of the peroxisome proliferator-activated receptor gamma (PPARg) signaling pathway - cell viability counter screen (AID 743194); further: nearly all actives have a fitted effect of over 55% in size; further: potency means the concentration at half of the fitted maximal effect
Summary of the method: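 Viability was measured as CellTiter-Glo luminescence in GeneBLAzer PPARg UAS-bla HEK293H cells. These cells had been exposed 17 h at 37 C to compounds together with rosiglitazone at 50 nM final, with the beta-lactamase readout taken in the same wells.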

[15] = qHTS assay for small molecule agonists of the antioxidant response element (ARE) signaling pathway - cell viability counter screen (AID 743203; calls by dose curve; further: nearly all actives have a fitted effect of over 55% in size; further: potency means the concentration at half of the fitted maximal effect)
Summary of the method: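 Cytotoxicity was tested in parallel with the ARE reporter screen. ARE-bla HepG2 cells were exposed to compounds for 16 hrs, and viability was taken from CellTiter-Glo luminescence.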

[16] = qHTS assay for small molecule activators of the heat shock response signaling pathway - cell viability counter screen (AID 743209); further: potency means the concentration at half of the fitted maximal effect; nearly all actives have a fitted effect of over 50% in size
Summary of the method: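 Cytotoxicity counter screen run in parallel with the HSE beta-lactamase reporter, using the same wells. HeLa HSE-bla cells received compound for 5 h at 37 C; ATP-based CellTiter-Glo luminescence was measured after 30 min at room temperature.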

[17] = target: Peroxisome proliferator-activated receptor gamma (Homo sapiens) (UniProt P37231); assay: qHTS assay to identify small molecule antagonists of the peroxisome proliferator-activated receptor gamma (PPARg) signaling pathway (AID 743191; calls by dose curve; further: series mostly up to about 63 µM; nearly all actives have a fitted effect of over 30% in size)
Summary of the method: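 Beta-lactamase reporter under UAS control in HEK293H PPARg-bla cells; compound treatment 17 h at 37C. Read-out: fluorescence intensity after 1 h room-temperature incubation with LiveBLAzer B/G FRET substrate.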

Structure (SMILES) | Potency [1] | Potency [2] | Potency [3] | Potency [4] | Potency [5] | Potency [6] | Potency [7] | Potency (Aromatase (Homo sapiens)) | Potency [8] | Potency [9] | Potency [10] | Potency [11] | Potency [12] | Potency [13] | Potency [14] | Potency [15] | Potency [16] | Potency [17]
CC(=O)OCC(=O)[C@@]1(O)CC[C@H]2[C@@H]3C[C@H](C)C4=CC(=O)C=C[C@]4(C)[C@H]3[C@@H](O)C[C@@]21C | inactive | inactive | inactive | inactive | inactive | 18800 nM (active) | inactive | inactive | inactive | inactive | inactive | inactive |  |  |  |  |  | 
C[Se]CC[C@H](N)C(=O)O | inactive | inactive | inactive | inactive | inactive | inactive |  | inactive | inactive |  |  | inactive | inactive |  |  |  |  | 
CC[C@@H](C(=O)[C@@H](C)[C@@H](O)[C@H](C)CCc1ccc(C)c(O)c1C(=O)O)[C@H]1O[C@](CC)([C@H]2CC[C@](O)(CC)[C@H](C)O2)C[C@@H]1C | 3350 nM (active) | 1.33 µM (active) | inactive | 19000 nM (active) | inactive | inactive |  | inactive |  | inactive | 29800 nM (active) | inactive |  |  |  |  |  | 
N[C@H](C(=O)O)[C@@H]1CC(Cl)=NO1 | 5960 nM (active) | 2.98 µM (active) | inactive | inactive | inactive | inactive | inactive |  | inactive | inactive | inactive | inactive |  | inactive |  |  |  | 
C[C@H]1O[C@@H](O[C@H]2CC[C@@]3(C)[C@H](CC[C@@H]4[C@@H]3C[C@@H](O)[C@]3(C)[C@@H](C5=CC(=O)OC5)CC[C@]43O)C2)C[C@H](O)[C@@H]1O[C@H]1C[C@H](O)[C@H](O[C@H]2C[C@H](O)[C@H](O[C@@H]3O[C@H](CO)[C@@H](O)[C@H](O)[C@H]3O)[C@@H](C)O2)[C@@H](C)O1 | inactive | inactive | inactive | 268 nM (active) | inactive |  | inactive | inactive | inactive | inactive | inactive |  |  |  | 150 nM (active) | 75 nM (active) | 1060 nM (active) | 
NCCCC(=O)O | inactive | inactive | inactive | inactive | inactive | inactive | inactive | inactive |  | inactive | inactive | inactive | inactive | inactive |  |  |  | 
CN(Cc1ccccc1)Cc1ccccc1 | inactive | inactive | inactive | inactive | inactive | inactive | inactive | inactive | inactive |  | inactive | inactive | inactive | inactive |  |  |  | 
OCCCNc1ccccc1 | inactive | inactive | inactive | inactive | inactive | inactive |  | inactive | inactive | inactive | inactive | inactive | inactive | inactive |  |  |  | 
CC(C)(C)C(=O)OCC(=O)[C@H]1CC[C@H]2[C@@H]3CCC4=CC(=O)CC[C@]4(C)[C@H]3CC[C@]12C | inactive | inactive | inactive | inactive | inactive |  | inactive | inactive | inactive | inactive | inactive | inactive | inactive | inactive |  |  |  | 
O=C1OC(=O)c2cc(-c3ccc4c(c3)C(=O)OC4=O)ccc21 | inactive | inactive | inactive |  | inactive | inactive | inactive | inactive | inactive | inactive | inactive | inactive | inactive | inactive | inactive | inactive |  | inactive
NC(N)=NCCCCN=C(N)N | inactive | inactive | inactive | inactive | 5350 nM [inconclusive] (active) | 473 nM (active) |  | inactive | inactive |  | inactive | inactive |  | inactive |  |  |  | 
COC1[C@@H](O[C@@H]2O[C@H](C)[C@@H](O[C@H]3C[C@@](C)(O)[C@H](OC(=O)CC(C)C)[C@H](C)O3)[C@H](N(C)C)[C@H]2O)[C@@H](CC=O)C[C@@H](C)[C@@H](O)/C=C/C=C/C[C@@H](C)OC(=O)C[C@H]1OC(C)=O (stereo not given in full) | inactive | inactive | inactive | inactive | inactive | inactive |  | inactive | inactive | inactive | inactive | inactive | inactive | inactive |  |  |  | 
Cc1cccc(C)c1NC(=O)C1CCCCN1C (stereo not given) | inactive | inactive | inactive | inactive | inactive | inactive |  | inactive | inactive | inactive | inactive | inactive | inactive | inactive |  |  |  | 
CC(=NCc1ccccc1)c1ccccc1O | inactive | inactive | inactive | inactive | inactive | inactive | inactive | inactive | inactive |  | inactive | inactive | inactive | inactive |  |  |  | 
COc1ccc([C@@H]2CC(=O)c3c(O)cc(O[C@@H]4O[C@H](CO[C@@H]5O[C@@H](C)[C@H](O)[C@@H](O)[C@H]5O)[C@@H](O)[C@H](O)[C@H]4O)cc3O2)cc1O | inactive | inactive | inactive | inactive | inactive | inactive |  | inactive | inactive | inactive | inactive | inactive | inactive | inactive |  |  |  | 
Cc1c(N)nc([C@H](CC(N)=O)NC[C@H](N)C(N)=O)nc1C(=O)N[C@H](C(=O)N[C@H](C)[C@@H](O)[C@H](C)C(=O)N[C@H](C(=O)NCCc1nc(-c2nc(C(=O)NCCCCN=C(N)N)cs2)cs1)[C@@H](C)O)[C@@H](O[C@@H]1O[C@@H](CO)[C@@H](O)[C@H](O)[C@@H]1O[C@H]1O[C@H](CO)[C@@H](O)[C@H](OC(N)=O)[C@@H]1O)c1cnc[nH]1 | inactive and 4.22 µM (active) | 3.76 µM (active) and 841 nM (active) | inactive | inactive | inactive | inactive | inactive | inactive | inactive | inactive | inactive | inactive |  |  |  |  |  | 

From PubChem BioAssay (Tox21)
